# Compound activity deposited in PubChem by Broad Institute.
# ROS inducer: raises reactive oxygen species in U2OS cancer cells; ROS induction (% of piperlongumine), % at 10 µM; U2OS ROS induction, H2DCF-DA fluorescence; 46,000 tested, 2% active; in the data active = ROS induction above about 79%, passing the limit was not always enough; inconclusive = no clear call, values can overlap the other calls
# NOMO-1 viab: STK33 inhibitor candidate reducing NOMO-1 cell viability | NOMO-1 AML viability, CellTiter-Glo luminescence, 72 h | inhibition, % (no concentration beside the values) | 37,000 tested, 7.5% active; in the data active = inhibition above about 80%; inconclusive = no clear call, values can overlap the other calls
# A number is an active result; n = inactive; u = inconclusive; x = not tested or not shown. The sample as a whole holds a higher share of hits than the screen did.
SMILES,ROS inducer,NOMO-1 viab
Cc1c(C)c(C)c(C(=O)c2ccccc2C(=O)NN)c(C)c1C,n,n
CCOC(=O)COc1ccc(-c2nc3c([nH]2)c(=O)n(C)c(=O)n3C)cc1OC,n,149
O=C(CSc1nnc(-c2cccnc2)o1)c1ccc(Br)cc1,n,n
C[C@@H]1CN([C@@H](C)CO)C(=O)c2cc(NC(=O)C3CC3)ccc2O[C@@H]1CN(C)Cc1ccc(C(=O)Nc2ccccc2N)cc1,n,105.5
COc1ccc(Cl)cc1NC(=S)NCCn1cc(Br)cn1,n,n
Cc1ccc(S(=O)(=O)Nc2ccc3c(c2)C(=O)N([C@H](C)CO)C[C@H](C)[C@@H](CN(C)C)O3)cc1,n,n
CCOc1ccc(-c2nc3ccc(-c4nc5ccc(N6CCN(C)CC6)cc5[nH]4)cc3[nH]2)cc1,n,116
CN(CC(=O)Nc1ccc([N+](=O)[O-])cc1)S(=O)(=O)c1ccccc1,n,n
C[C@@H]1CN([C@@H](C)CO)C(=O)Cc2cc(NC(=O)Nc3ccc(C(F)(F)F)cc3)ccc2O[C@@H]1CN(C)C,n,n
CCc1nn(CC(=O)NC2CC2)c(=O)c2cc3occc3n12,n,x
Cc1sc2nc(SCC(=O)c3ccc4c(c3)OCCO4)n(-c3ccccc3)c(=O)c2c1C,x,n
C[C@H](CO)N1C[C@H](C)[C@H](CN(C)S(=O)(=O)c2ccc(Cl)cc2)Oc2ccc(NC(=O)Cn3cnnn3)cc2CC1=O,126.3,n
O=C(COC(=O)C12CC3CC(CC(C3)C1)C2)c1ccc(Br)cc1,n,x
COc1ccc2c(c1O)CN(C)CCc1cc3c(cc1C(=O)C2)OCO3,n,n
CSc1scc(N)c1S(=O)(=O)C(C)C,n,x
CN(C)CCN(C(=O)C1CCCCC1)c1nc2ccc(Br)cc2s1,94,x
CC(C)(C)c1ccc(Oc2ncccc2C(=O)O)cc1,n,x
COc1ccc(S(=O)(=O)N(C)C[C@H]2Oc3ccc(NC(=O)Nc4ccc(C(F)(F)F)cc4)cc3C(=O)N([C@@H](C)CO)C[C@H]2C)cc1,n,n
C[C@@H]1CN([C@H](C)CO)C(=O)Cc2cc(NS(=O)(=O)c3ccc(Cl)cc3)ccc2O[C@H]1CN(C)Cc1ccc(Cl)c(Cl)c1,n,105
C[C@H](CO)N1C[C@H](C)[C@H](CN(C)Cc2ccc(Cl)c(Cl)c2)Oc2c(NC(=O)Nc3ccccc3)cccc2C1=O,n,n
CC(C)NC(=O)N(C)C[C@H]1Oc2ccc(NC(=O)Nc3ccc(C(F)(F)F)cc3)cc2CC(=O)N([C@@H](C)CO)C[C@H]1C,n,114
CC(C)NC(=O)N(C)C[C@H]1Oc2ccc(N(C)C)cc2CC(=O)N([C@@H](C)CO)C[C@@H]1C,n,n
CC(C)NC(=O)N(C)C[C@@H]1Oc2c(NC(=O)c3ccncc3)cccc2C(=O)N([C@@H](C)CO)C[C@H]1C,101,n
C[C@H]1CN([C@@H](C)CO)C(=O)Cc2cc(NC(=O)CCC(F)(F)F)ccc2O[C@H]1CN(C)CC1CCCCC1,99,n
CCOC(=O)c1c(NC(=O)C(C)Oc2ccccc2C)sc2c1CCCC2 (stereo not drawn),x,n
SMILES,ROS inducer,NOMO-1 viab
CC1=CC(=O)C2=C(C)CC[C@@H]3[C@H](OC(=O)[C@H]3C)[C@@H]12,n,n
COc1ccc(CN(C)C[C@H]2Oc3ccc(NS(=O)(=O)c4ccc(OC)cc4)cc3C(=O)N([C@H](C)CO)C[C@H]2C)cc1,n,n
C[C@@H]1CN([C@H](C)CO)C(=O)c2cccc(NS(=O)(=O)c3ccc(Cl)cc3)c2O[C@H]1CN(C)Cc1ccc(C(=O)Nc2ccccc2N)cc1,n,n
C[C@@H]1CN([C@H](C)CO)C(=O)c2cccc(N(C)C)c2O[C@@H]1CN(C)Cc1ccc(C(=O)Nc2ccccc2N)cc1,n,126.9
C[C@@H]1CN([C@@H](C)CO)C(=O)Cc2cc(NC(=O)c3ccncc3)ccc2O[C@@H]1CN(C)C(=O)Nc1ccc2c(c1)OCO2,n,n
Cc1ccc(S(=O)(=O)CCSc2sc(C#N)c3c2C(=O)CC(C)(C)C3)cc1,124.8,93.6
C[C@@H]1CN([C@@H](C)CO)C(=O)Cc2cc(NC(=O)CCC(F)(F)F)ccc2O[C@@H]1CN(C)Cc1ccc2c(c1)OCO2,n,n
Cc1noc(C)c1S(=O)(=O)N(C)C[C@H]1Oc2c(NC(=O)c3ccc(-c4nccs4)cc3)cccc2C(=O)N([C@H](C)CO)C[C@H]1C,106,n
COc1ccc(CN(C)C[C@H]2Oc3ccc(NS(=O)(=O)c4ccc(OC)cc4)cc3CC(=O)N([C@H](C)CO)C[C@H]2C)cc1,n,n
Cc1cc(Br)c2c(c1)C(O)(CC(=O)c1ccco1)C(=O)N2C (stereo not drawn),n,121.9
CNC[C@H]1Oc2ccc(NC(=O)CCC(F)(F)F)cc2CC(=O)N([C@@H](C)CO)C[C@@H]1C,n,n
COc1ccc(NC(=O)Nc2ccc3c(c2)C(=O)N([C@H](C)CO)C[C@H](C)[C@@H](CN(C)C(=O)Nc2ccc(OC)cc2)OCCCC[C@@H](C)O3)cc1,n,n
COc1ccc(/C=N/NC(=O)c2ccccn2)cc1OC,n,x
C[C@H](CO)N1C[C@H](C)[C@@H](CN(C)Cc2ccncc2)Oc2c(NC(=O)c3nc4ccccc4s3)cccc2C1=O,n,n
COc1cc2c(cc1NC(=O)Cc1ccccc1[N+](=O)[O-])oc1ccccc12,x,n
C[C@@H]1CN([C@@H](C)CO)C(=O)CCCn2cc(nn2)CO[C@@H]1CN(C)Cc1ccncc1,n,x
C[C@@H]1CCCCO[C@@H](CN(C)Cc2ccc(C(=O)Nc3ccccc3N)cc2)[C@@H](C)CN([C@H](C)CO)C(=O)c2cc(NS(=O)(=O)c3ccc(Cl)cc3)ccc2O1,n,127.1
CC(C)NC(=O)N(C)C[C@H]1Oc2ccc(NC(=O)Nc3ccc4c(c3)OCO4)cc2CC(=O)N([C@@H](C)CO)C[C@@H]1C,n,n
O=C1CSc2cc(S(=O)(=O)N3CCC(Cc4ccccc4)CC3)ccc2N1,n,x
Cc1cc(=O)oc2ccc(OCC(=O)N3CCOCC3)cc12,n,x
CNC[C@@H]1Oc2c(NC(=O)Nc3ccccc3)cccc2C(=O)N([C@H](C)CO)C[C@H]1C,n,n
C[C@H](CO)N1C[C@H](C)[C@@H](CN(C)CC2CCCCC2)Oc2c(NC(=O)c3cnccn3)cccc2C1=O,n,n
CC(=O)c1ccc(NC(=O)CSc2nnc(N)s2)cc1,n,n
C[C@@H]1CCCCO[C@H](CN(C)Cc2ccc(C(=O)Nc3ccccc3N)cc2)[C@@H](C)CN([C@H](C)CO)C(=O)c2cc(NS(C)(=O)=O)ccc2O1,n,n
